The nature of assay [1]: antimalarial activity against Dd2 strain (AID 2302;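 active = growth inhibition above 50% at the single 2 µM test dose, taken to imply half-maximal potency below 2 µM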;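 note: 0% = DMSO untreated growth and 100% = chloroquine plus artemisinin killed control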). The conditions noted are these: P. falciparum Dd2 in RBCs, LDH growth readout, 72 h; at 2 µM; active compounds read high.
Assay [2] in a line: HepG2 cytotoxicity, primary screen, cytotoxicity control for P. falciparum antimalarial project, cell-based, ATP luminescence (AID 2303;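 active = inhibition above 50%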;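 note: 0% = DMSO wells and 100% = digitonin-killed cells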). The note with it: HepG2 viability, 24-48 h, at 10 µM, active compounds read high.
In assay [3] the target is L-lactate dehydrogenase (Plasmodium falciparum (isolate CDC / Honduras)) (UniProt Q27743). Nature of the assay: PfLDH activity inhibition – cell lysate, 3D7 strain, counter-screen for P. falciparum growth inhibition project (AID 2304).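 Note: 0% = vehicle and 100% = reference inhibitor.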 The note with it: P. falciparum 3D7 crude extract, LDH APAD/NBT absorbance; at 2 µM; active compounds read high. On the technique in general: Counterscreens check selectivity or assay interference.

A short description of assay [4]: inhibition of 3D7 malaria parasite growth – strain 3D7 (AID 2306).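 Note: 0% = DMSO wells and 100% = chloroquine plus artemisinin control wells.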 The conditions noted are these: P. falciparum 3D7 erythrocytic growth, LDH absorbance, 72 h; at 2 µM; active compounds read high.
Assay [5] deals with Calcium-dependent protein kinase 1 (Plasmodium falciparum (isolate 3D7)) (UniProt P62344). Nature of the assay: PfCDPK1 kinase inhibitors, biochemical, TCAMS library (AID 1159585; cut-off not given, nearly all actives have IC50 up to about 0.98 µM;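 note: inhibitors leave more ATP so luminescence rises with inhibition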). The conditions noted are these: recombinant PfCDPK1, Kinase-Glo ATP depletion luminescence. On the technique in general: Kinase-Glo reads ATP consumption through a luciferase reaction.
Assay [6] deals with Plasmodium falciparum protein kinase 6 (PK6, PF3D7_1337100) (UniProt Q8IDW1). Nature of the assay: PfPK6 kinase inhibitors, biochemical, TCAMS library (AID 1159586). The conditions noted are these: recombinant PfPK6, Kinase-Glo ATP depletion luminescence.
Assay [7] has as its target Protein kinase 7 (PK7), Plasmodium falciparum 3D7 (PF3D7_0213400) (UniProt Q7YTF7). Nature of the assay: inhibition of Plasmodium PK7 catalytic activity – biochemical, TCAMS antimalarial set, Kinase-Glo luminescence (AID 1159587). The conditions noted are these: recombinant PfPK7, Kinase-Glo ATP depletion luminescence.
In assay [8] the target is Calcium-dependent protein kinase 4 (Plasmodium falciparum (isolate 3D7)) (UniProt Q8IBS5). Nature of the assay: PfCDPK4 kinase inhibitors, biochemical, TCAMS library (AID 1159588; cut-off not given, nearly all actives have IC50 up to about 0.91 µM). The conditions noted are these: recombinant PfCDPK4, Kinase-Glo ATP depletion luminescence.

Molecules are shown by their SMILES. Values without a mark were called inactive. For some of these results: Measured potencies and affinities stand elsewhere. Activity calls are given as the source filed them. Unless noted, the rule behind the calls is not given here.

By inhibition is commonly meant the change of the read-out against control, counted positive when it falls.

L-lactate dehydrogenase (Plasmodium falciparum (isolate CDC / Honduras)), sequence (Q27743 whole entry, looked up): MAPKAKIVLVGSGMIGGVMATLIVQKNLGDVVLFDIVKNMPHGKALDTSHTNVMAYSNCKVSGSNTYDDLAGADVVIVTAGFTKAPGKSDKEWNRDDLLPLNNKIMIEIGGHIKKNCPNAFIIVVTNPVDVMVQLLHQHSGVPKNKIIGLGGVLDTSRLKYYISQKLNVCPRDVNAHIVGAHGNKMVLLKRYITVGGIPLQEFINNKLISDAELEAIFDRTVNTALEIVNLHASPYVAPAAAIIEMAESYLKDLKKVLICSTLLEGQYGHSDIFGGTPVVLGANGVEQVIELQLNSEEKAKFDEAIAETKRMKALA
Plasmodium falciparum protein kinase 6 (PK6, PF3D7_1337100), sequence (Q8IDW1 1-305): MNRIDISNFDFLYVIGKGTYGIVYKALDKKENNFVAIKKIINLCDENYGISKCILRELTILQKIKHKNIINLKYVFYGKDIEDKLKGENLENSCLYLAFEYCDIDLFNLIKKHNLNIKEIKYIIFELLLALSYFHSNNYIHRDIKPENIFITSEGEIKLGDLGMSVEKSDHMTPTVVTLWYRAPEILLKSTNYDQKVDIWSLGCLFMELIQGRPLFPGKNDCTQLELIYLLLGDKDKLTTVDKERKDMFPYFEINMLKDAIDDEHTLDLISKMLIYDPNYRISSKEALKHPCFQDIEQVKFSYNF
Protein kinase 7 (PK7), Plasmodium falciparum 3D7 (PF3D7_0213400), sequence (Q7YTF7 1-343): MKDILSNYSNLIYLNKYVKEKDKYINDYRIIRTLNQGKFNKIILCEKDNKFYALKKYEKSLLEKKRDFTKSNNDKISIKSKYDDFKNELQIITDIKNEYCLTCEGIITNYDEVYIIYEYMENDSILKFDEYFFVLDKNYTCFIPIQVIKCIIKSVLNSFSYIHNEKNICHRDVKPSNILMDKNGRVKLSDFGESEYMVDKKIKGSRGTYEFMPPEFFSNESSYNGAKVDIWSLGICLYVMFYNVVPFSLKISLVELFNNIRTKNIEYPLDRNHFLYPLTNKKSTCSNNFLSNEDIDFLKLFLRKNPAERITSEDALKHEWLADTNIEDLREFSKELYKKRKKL
Calcium-dependent protein kinase 4 (Plasmodium falciparum (isolate 3D7)), sequence (Q8IBS5 whole entry, looked up): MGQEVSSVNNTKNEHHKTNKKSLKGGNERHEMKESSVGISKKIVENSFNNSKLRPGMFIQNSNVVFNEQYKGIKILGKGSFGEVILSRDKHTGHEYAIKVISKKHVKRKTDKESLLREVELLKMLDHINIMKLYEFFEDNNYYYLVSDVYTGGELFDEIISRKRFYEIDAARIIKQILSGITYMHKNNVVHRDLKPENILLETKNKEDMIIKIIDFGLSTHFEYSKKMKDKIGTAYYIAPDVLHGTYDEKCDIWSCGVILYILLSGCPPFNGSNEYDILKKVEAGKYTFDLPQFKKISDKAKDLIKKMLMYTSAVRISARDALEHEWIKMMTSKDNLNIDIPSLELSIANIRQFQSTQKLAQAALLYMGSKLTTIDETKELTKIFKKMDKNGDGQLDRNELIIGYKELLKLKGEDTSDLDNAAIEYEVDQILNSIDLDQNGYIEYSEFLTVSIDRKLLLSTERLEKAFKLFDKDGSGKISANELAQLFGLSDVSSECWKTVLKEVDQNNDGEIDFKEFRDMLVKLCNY
Calcium-dependent protein kinase 1 (Plasmodium falciparum (isolate 3D7)), sequence (P62344 whole entry, looked up): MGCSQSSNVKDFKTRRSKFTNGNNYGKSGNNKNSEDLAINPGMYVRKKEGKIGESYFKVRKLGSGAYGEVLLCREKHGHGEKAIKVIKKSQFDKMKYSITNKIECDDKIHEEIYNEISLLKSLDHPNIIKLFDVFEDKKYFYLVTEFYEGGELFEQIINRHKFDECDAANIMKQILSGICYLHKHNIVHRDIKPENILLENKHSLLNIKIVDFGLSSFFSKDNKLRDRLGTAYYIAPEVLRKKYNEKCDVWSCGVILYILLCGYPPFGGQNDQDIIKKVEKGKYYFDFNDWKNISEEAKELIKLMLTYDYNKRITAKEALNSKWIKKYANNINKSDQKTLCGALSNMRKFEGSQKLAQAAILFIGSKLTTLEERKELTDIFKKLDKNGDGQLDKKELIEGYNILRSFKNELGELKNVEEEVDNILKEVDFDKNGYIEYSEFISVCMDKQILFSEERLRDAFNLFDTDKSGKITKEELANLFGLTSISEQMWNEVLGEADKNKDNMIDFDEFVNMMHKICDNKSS

In the case of `NC(=O)C1CCN(Cc2ccc(-c3cccc(-c4nc5ccc(F)cc5[nH]4)c3)cc2)CC1`, the growth inhibition in assay [1] was 3%; in assay [4], 90% (active). Moreover, the inhibition in assay [2] is 10%; in assay [3] it was -8%. The outcome in assay [5], in assay [6], in assay [7] and in assay [8] was inactive.
As for `Nc1ccnc(N2CCC(CCOc3ccnc4cc(Cl)ccc34)CC2)c1`, the values for the growth inhibition in assay [1] and in assay [4] were 99% (active) and 100% (active), respectively. Besides, the inhibition in assay [2] was 34%; in assay [3] it was 4%. Further, the result in assay [5], in assay [6], in assay [7] and in assay [8] was inactive.
For the molecule `COc1ccc(Cn2c(Nc3cccc(C(F)(F)F)c3)nc3ccc(C(=O)NCCN4CCCC4)cc32)cc1Cl`, the results for the growth inhibition in assay [1] and in assay [4] were 6% and 100% (active), respectively. Also, the inhibition in assay [2] is 14%; in assay [3], 2%. Also, the result in assay [5], in assay [6], in assay [7] and in assay [8] was inactive.
In the case of `O=c1cc(NCCCNC2CCCc3c2ccc2ccccc32)[nH]c2ccccc12` (stereo not given), the results for the growth inhibition in assay [1] and in assay [4] were 30% and 94% (active), respectively. Further, the inhibition is -1% in assay [2] and -2% in assay [3]. In addition, the outcome in assay [5], in assay [6], in assay [7] and in assay [8] was inactive.
For `NC(N)=NCCCN(Cc1ccccc1)c1ccc(Cl)cc1`, the growth inhibition in assay [1] was 98% (active); in assay [4], 100% (active). Also, the results for the inhibition in assay [2] and in assay [3] were -9% and -7%, respectively. The outcome in assay [5], in assay [6], in assay [7] and in assay [8] was inactive.
Regarding `COc1ccc(Nc2ncc3c(-c4cccc(NC(=O)c5ccccc5)c4)c[nH]c3n2)cc1OC`, the growth inhibition in assay [1] is 95% (active); in assay [4], 101% (active). Also, the inhibition in assay [2] is 54% (active); in assay [3] it was -7%. Moreover, the result in assay [5], in assay [6], in assay [7] and in assay [8] was inactive.
With `COc1ccc(CNC2Cc3ccccc3C2)cc1-c1ccc(S(=O)(=O)NCCN2CCCC2)cc1`, the growth inhibition in assay [1] was 61% (active); in assay [4] it was 101% (active). In addition, the results for the inhibition in assay [2] and in assay [3] were 40% and -7%, respectively. In addition, the result in assay [5], in assay [6], in assay [7] and in assay [8] was inactive.
In the case of `Cc1cc(CN2CC[C@H](NC(=O)c3ccc(Cl)c(Cl)c3)C2)ccc1OCCN1CCNCC1`, the growth inhibition in assay [1] was 1%; in assay [4], 94% (active). Besides, the results for the inhibition in assay [2] and in assay [3] were 15% and -1%, respectively. Moreover, the result in assay [5], in assay [6], in assay [7] and in assay [8] was inactive.
With `O=C(Cc1cnc[nH]1)Nc1cccc(-c2ccc(-c3nc4ccc(C(F)(F)F)cc4[nH]3)s2)c1`, the growth inhibition in assay [1] is 99% (active); in assay [4], 101% (active). The inhibition in assay [2] is 5%; in assay [3], 3%. Further, the result in assay [5], in assay [6], in assay [7] and in assay [8] was inactive.
With `CC(Cc1ccc(COc2ccc(CC(CO)NCCc3cccc(Cl)c3)cc2)cc1)NCCc1cccc(Cl)c1` (stereo not given), the growth inhibition in assay [1] is 86% (active); in assay [4], 101% (active). Also, the inhibition is 99% (active) in assay [2] and 5% in assay [3]. Also, the result in assay [5], in assay [6], in assay [7] and in assay [8] was inactive.
On to `Cc1cccn2c(=O)c3cc(C(=O)NCc4cccnc4)c(=N)n(CCc4ccccc4)c3nc12`, for which the growth inhibition was 38% in assay [1] and 99% (active) in assay [4]. The inhibition in assay [2] and in assay [3] was -2% in each case. For the same molecule, the result in assay [5], in assay [6], in assay [7] and in assay [8] was inactive.
For the molecule `CCCCNCc1ccc(-c2nc(CN(CCCn3ccnc3)C(=O)C3COc4ccccc4O3)cs2)cc1` (stereo not given), the growth inhibition was 8% in assay [1] and 93% (active) in assay [4]. The inhibition in assay [2] is 6%; in assay [3], -4%. For the same molecule, the outcome in assay [5], in assay [6], in assay [7] and in assay [8] was inactive.
Consider `Cc1ccc(NC(=O)Nc2ccccc2)cc1-c1ccc(C(=O)Nc2ccncc2)cc1`, for which the growth inhibition in assay [1] was 52% (active); in assay [4], 99% (active). In addition, the inhibition in assay [2] is 67% (active); in assay [3] it was 0%. Besides, the result in assay [5], in assay [6], in assay [7] and in assay [8] was inactive.
With `COc1cc(CNC2Cc3ccccc3C2)ccc1Oc1ccc2nc[nH]c2c1`, the growth inhibition was 50% (active) in assay [1] and 98% (active) in assay [4]. Also, the results for the inhibition in assay [2] and in assay [3] were 30% and -1%, respectively. The outcome in assay [5], in assay [6], in assay [7] and in assay [8] was inactive.
On to `O=C(/C=C/c1ccc(Cl)c(Cl)c1)NCCCCCN1CCC(NC(=O)Nc2cc(F)ccc2F)CC1`, for which the growth inhibition was 22% in assay [1] and 98% (active) in assay [4]. Moreover, the figures for the inhibition in assay [2] and in assay [3] were 78% (active) and 3%, respectively. In addition, the result in assay [5], in assay [6], in assay [7] and in assay [8] was inactive.
Take `O=C(C=Cc1ccc(Cl)c(Cl)c1)NCCCCCN1CCCC(CCCNS(=O)(=O)c2ccc(Br)cc2)C1` (stereo not given): the growth inhibition was 5% in assay [1] and 88% (active) in assay [4]. For the same molecule, the inhibition in assay [2] is 43%; in assay [3] it was -2%. For the same molecule, the result in assay [5], in assay [6], in assay [7] and in assay [8] was inactive.
As to `CC1CCC(NCc2c(O)ccc3ccccc23)CC1` (stereo not given), the growth inhibition in assay [1] is 77% (active); in assay [4], 95% (active). The inhibition in assay [2] is 13%; in assay [3], -1%. Further, the result in assay [5], in assay [6], in assay [7] and in assay [8] was inactive.
With `CCCCN(CCCC)CCCCNc1c2ccccc2nc2ccccc12`, the growth inhibition in assay [1] and in assay [4] was 100% (active) in each case. The inhibition in assay [2] was 36%; in assay [3], 0%. Besides, the result in assay [5], in assay [6], in assay [7] and in assay [8] was inactive.
On to `CCNc1cc(C(=O)N[C@@H](Cc2ccccc2)[C@H](O)CNC(C)(C)CCCC(C)C)cc(N2CCCC2=O)c1`, for which the growth inhibition in assay [1] is 81% (active); in assay [4], 100% (active). In addition, the inhibition in assay [2] was -12%; in assay [3] it was -1%. Also, the outcome in assay [5], in assay [6], in assay [7] and in assay [8] was inactive.
For the molecule `NC(=O)c1cccc(Nc2nccc(Nc3ccc(Oc4ccc5ccccc5c4)cc3)n2)c1`, the values for the growth inhibition in assay [1] and in assay [4] were 31% and 96% (active), respectively. Besides, the inhibition was 15% in assay [2] and 5% in assay [3]. The outcome in assay [5], in assay [6], in assay [7] and in assay [8] was inactive.

Values taken from PubChem BioAssay.
